Hits are enriched below; roughly 13% of the tested compounds scored in any of these assays.
USP30 block – inhibitors of human USP30 deubiquitinase; Q70CQ3; 5.3% of 47,000 active; purified USP30, Ub-rhodamine cleavage fluorescence; inhibition, % at 25 µM; AID 1645860
Target sequence (Q70CQ3 whole entry, looked up): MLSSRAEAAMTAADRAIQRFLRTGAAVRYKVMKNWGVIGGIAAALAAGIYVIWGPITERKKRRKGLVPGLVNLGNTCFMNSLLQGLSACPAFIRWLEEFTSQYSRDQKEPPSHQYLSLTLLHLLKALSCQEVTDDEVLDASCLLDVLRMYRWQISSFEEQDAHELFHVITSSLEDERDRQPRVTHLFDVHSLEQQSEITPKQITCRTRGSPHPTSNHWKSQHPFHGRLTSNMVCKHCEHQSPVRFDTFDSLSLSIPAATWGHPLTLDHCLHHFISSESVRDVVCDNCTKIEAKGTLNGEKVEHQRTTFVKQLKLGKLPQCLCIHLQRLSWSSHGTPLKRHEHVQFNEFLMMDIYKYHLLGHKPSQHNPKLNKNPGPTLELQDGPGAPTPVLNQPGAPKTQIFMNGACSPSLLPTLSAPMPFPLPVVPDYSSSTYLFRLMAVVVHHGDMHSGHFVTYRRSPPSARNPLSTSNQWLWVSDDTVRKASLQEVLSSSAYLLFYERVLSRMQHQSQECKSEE
USP17 inh – inhibitors of human USP17 deubiquitinase. 6.5% of 47,000 active. A8MUK1. purified USP17, Ub-rhodamine cleavage fluorescence, 3 h. AID 1645855. inhibition, % at 50 µM
USP8 block – inhibitors of human USP8 deubiquitinase; P40818; purified USP8, Ub-rhodamine cleavage fluorescence, 30 min; inhibition, % at 20 µM; 4.2% of 47,000 active
USP28 block – human USP28 deubiquitinase inhibition; 3% of 47,000 active; purified USP28, Ub-rhodamine cleavage fluorescence, 30 min; Q96RU2; inhibition, % at 25 µM; AID 1645857
The depositor's hits bear a star; i = inactive; . = no result given. Rule as the data show it: active = inhibition above about 30%; inactive = the rest.

SMILES | USP30 block | USP17 inh | USP8 block | USP28 block
Cc1c(C)n(Cc2ccncc2)c2ncnc(NCCO)c12 | -6.4 | -0.1 | -4.9 | 0.0
O=C(NCCc1nc(-c2ccncc2)n[nH]1)c1cccc2cccnc12 | . | -15.0 | -4.9 | .
O=C(c1nnn(-c2ccccc2)n1)N1CCC(Cc2ccccc2)CC1 | 30.9* | 10.4 | 0.6 | 39.2*
O=C1COc2ccc(S(=O)(=O)NC3CCOc4ccccc43)cc2N1 (stereo unspecified) | -162.5 | -67.9 | -73.5 | -25.3
Cc1ccc(S(=O)(=O)Nc2cccc(Cl)c2)cc1NC(=O)CCc1ccccc1 | 15.3 | 21.5 | 16.9 | 9.9
Cc1nnc(SCc2ccco2)c2c1nnn2Cc1ccc(F)cc1 | -1.4 | -0.4 | 14.2 | 23.9
c1ccc(Cc2nn3c(-c4cccnc4)nnc3c3ccccc23)cc1 | 7.6 | 61.9* | 2.3 | 4.3
COc1ccc(CNc2c(S(=O)(=O)c3ccccc3)cnc3ccccc23)cc1 | 35.1* | 10.8 | 9.3 | 6.1
CCN(C(=O)c1cccc(-n2nc(C)cc2C)c1)[C@H]1C[C@@H](c2ccccc2)OC2(CCNCC2)C1 | 34.3* | -9.4 | -29.4 | 12.0
Cc1nn(-c2ccccc2)cc1-c1noc(C(=O)NCCCc2ccccc2)n1 | 32.3* | 20.6 | 20.5 | 17.6
O=C(COc1ccc2ccc(=O)oc2c1)c1ccc2c(c1)OCCO2 | -178.7 | 42.7* | 2.3 | -19.8
CCc1ccc(-c2nc(SC(C)C(=O)NC3CCCc4ccccc43)n[nH]2)cc1 (stereo unspecified) | 39.6* | 48.4* | 10.5 | 11.5
O=C(CSc1nnc2n(-c3ccccc3)c(=O)c3ccccc3n12)c1ccc(F)cc1 | 2.9 | 3.4 | 36.4* | -4.0
COc1ccc([C@H]2C[C@@H](O)[C@@H](O)[C@@H]2NC(=O)c2cc(C)on2)cc1 | 34.9* | 9.4 | -5.5 | 0.6
O=C(c1noc2c1CCCC2)N1CCN(c2ccccn2)CC1 | -0.9 | -7.3 | -3.6 | -9.2
CC(OC(=O)c1c2c(nc3ccccc13)CCCC2)C(=O)Nc1ccc(N(C)C)cc1 (stereo unspecified) | -56.1 | 40.5* | 0.0 | -11.8
Cc1sc2nc(C3CC3)n(C3CCN(C(=O)CC(C)C)CC3)c(=O)c2c1C | 40.1* | 19.8 | 11.0 | 8.4
CC1CC(=O)N(Cc2cccc(F)c2)c2ccccc2S1(=O)=O (stereo unspecified) | -48.9 | -1.0 | -10.9 | -5.1
Cc1ccc(NC(=O)c2cc(-c3ccncc3)n[nH]2)cc1Cl | -0.3 | 2.2 | 22.2 | 36.3*
CCn1c(SCC(=O)c2c(N)n(CC(C)C)c(=O)n(C)c2=O)nnc1-c1ccccc1 | -3.0 | 58.5* | 14.5 | -8.6
Cc1cccc(OCC2=NN3C(=N)/C(=C\c4cc(C)n(-c5cc(C)cc(C)c5)c4C)C(=O)N=C3S2)c1 | i | -132.7 | -110.5 | -192.3
O=C1COc2ccc(C(=O)COC(=O)C3(c4ccc(F)cc4)CCCC3)cc2N1 | 10.8 | 8.5 | 5.9 | 3.3
O=S(=O)(c1ccc(Cl)cc1)N1CCN(c2ccnc3cc(Cl)ccc23)CC1 | 30.5* | 6.5 | -4.2 | 7.1
CC(=O)c1cccc(NC(=O)COc2ncnc3sccc23)c1 | -178.6 | -41.0 | 39.1* | -32.4
Cn1c(N)c(C(=O)CSc2nnc(COc3ccc(Cl)cc3)n2Cc2ccccc2)c(=O)n(C)c1=O | 21.8 | 20.2 | 8.8 | 7.5
SMILES | USP30 block | USP17 inh | USP8 block | USP28 block
Cc1nc(C)c(-c2ccc(SCC(=O)NCc3ccc4c(c3)OCO4)nn2)s1 | 1.1 | 12.1 | -5.1 | 13.6
CC(C)C[C@@H]1NC(=O)[C@H](CCC(N)=O)n2c1nc1ccccc1c2=O | 0.8 | -30.1 | -0.1 | 0.3
O=C(COc1nsnc1N1CCOCC1)Nc1ccccc1F | 10.8 | 16.4 | 11.7 | 6.2
O=C1CC2C3CCC(=O)c4c(O)ccc(c43)C2(O)c2cccc(O)c21 (stereo unspecified) | -0.3 | 46.9* | 34.6* | 36.9*
O=S(=O)(Nc1ccccc1Oc1ccccc1)c1ccccc1C(F)(F)F | 30.6* | 27.4 | 9.9 | 16.8
O=C(CNC(=O)c1ccc2nc(-n3cccc3)sc2c1)NCc1cccc(Cl)c1 | -70.4 | -50.6 | 68.6* | -28.6
